Assay outcomes: PubChem BioAssay, The Scripps Research Institute Molecular Screening Center
The list is not random: actives were taken first. Their share in the collection is about 1.1%.
MOR-DOR inv ag = mu-delta opioid heterodimer inverse agonism; P35372+P41143; cell-based MOR-DOR heterodimer luminescence; inhibition, % at 9.3 µM; actives 0.21% (n = 340,000); AID 504357; in the data active means inhibition above about 22%, passing the limit was not always enough
HTR5A inv ctr = HTR5A inverse agonism, opioid heterodimer counter-screen | P47898 | HTR5A cell line, luminescence | actives 0.083% (n = 340,000) | inhibition, % at 9.3 µM; in the data active means inhibition mostly above about 23%, no sharp cut-off; inactive means mostly below about 18%
Target sequence (P47898 whole entry, looked up): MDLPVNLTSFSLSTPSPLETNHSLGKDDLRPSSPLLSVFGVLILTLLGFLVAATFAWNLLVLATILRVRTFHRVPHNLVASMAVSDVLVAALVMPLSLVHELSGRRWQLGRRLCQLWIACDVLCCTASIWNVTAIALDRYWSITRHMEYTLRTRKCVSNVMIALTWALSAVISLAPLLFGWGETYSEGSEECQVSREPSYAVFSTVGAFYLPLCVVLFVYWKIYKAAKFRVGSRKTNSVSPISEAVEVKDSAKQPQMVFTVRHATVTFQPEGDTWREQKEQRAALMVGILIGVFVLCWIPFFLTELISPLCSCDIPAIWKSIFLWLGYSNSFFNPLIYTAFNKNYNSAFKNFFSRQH
MOR-DOR ag = agonists of human mu-delta opioid receptor heterodimerization; P35372+P41143; cells, OPRM1-OPRD1 heterodimerization, luminescence; activation, % at 9.3 µM; actives 0.3% (n = 340,000); AID 504326
HTR5A ag ctr = activates human HTR5A in OPRM1-OPRD1 agonist counter-screen | P47898 | HTR5A agonist assay, luminescence, cell-based | activation, % at 9.3 µM | actives 0.61% (n = 340,000) | AID 504692; in the data active means activation mostly above about 9.5%, no sharp cut-off; inactive means mostly below about 7.6%
OPRM1-D1 ag cf = confirmation of human OPRM1-OPRD1 heterodimerization agonists. cells, MOR-DOR heterodimerization, luminescence complementation. shares compounds with MOR-DOR ag. actives 45% (n = 830). activation, % at 9.3 µM
HTR5A ag counter = HTR5A agonism, opioid heterodimer counter-screen; shares compounds with MOR-DOR ag; activation, % at 9.3 µM; HTR5A agonist counterscreen, cell luminescence; actives 8% (n = 830); AID 504905; in the data active means activation above about 17%
Large screens that a line does not name were inactive (follow-up assays come after a bar, where shown). Unless noted, no stated cut-off is given here; in the data, active means activation above about 18%; inactive means the rest.

COc1ccc(CCNC(=O)CCCn2nc(C)n3ccnc3c2=O)cc1OC	none
CCOC(=O)c1c(NC(=O)CSc2ncn[nH]2)sc(C(C)=O)c1C	none
O=C1[C@H]2[C@@H](c3ccc(Cl)cc3)N3C(=O)N(c4cccc(F)c4)C(=O)[C@@]3(Cc3ccc(Cl)cc3)[C@H]2C(=O)N1C1CCCCC1	none
Cc1ccc(SCCC(=O)OCC(=O)Nc2ccc(C(N)=O)cc2)cc1	none
COc1ccccc1OCC(=O)Nc1cc2c(cc1C(=O)O)OCCCO2	none
S=C(NCc1ccncc1)Nc1cccc(Cl)c1	none
Cc1c2cnn(CC(=O)Nc3c(F)c(F)cc(F)c3F)c(=O)c2c(C)n1Cc1ccccc1F	MOR-DOR ag 34.7 | OPRM1-D1 ag cf 34.2 | HTR5A ag counter 30.7
CN(C)C(CNC(=S)Nc1ccccc1Cl)c1cccnc1 (stereo not drawn)	MOR-DOR ag 407 | OPRM1-D1 ag cf 387 | HTR5A ag counter inactive
Cc1ccc(OCCN2C(=O)C(=O)c3cc(C)ccc32)cc1	none
O=C(c1ccc(NS(=O)(=O)c2ccccc2)cc1)N1CCN(Cc2ccc3c(c2)OCO3)CC1	none
Cc1ccc(-n2cc(CNC(C)c3cnn(C)c3)c(-c3ccc(F)cc3)n2)cc1 (stereo not drawn)	MOR-DOR ag 366.0 | OPRM1-D1 ag cf 439.8 | HTR5A ag counter inactive
Cc1sc2nc(CN3CCN(c4ccc(O)cc4)CC3)[nH]c(=O)c2c1C	HTR5A ag ctr 12.2
Cc1cc(/C=C2/C(=O)NN(c3ccccc3)C2=O)c(C)n1-c1cccc(O)c1	MOR-DOR ag 20 | OPRM1-D1 ag cf inactive | HTR5A ag counter inactive
CCN1CCN(c2ccc([N+](=O)[O-])c(Sc3nc4ccccc4[nH]3)c2)CC1	MOR-DOR ag 76 | OPRM1-D1 ag cf 69 | HTR5A ag counter inactive
COC(=O)c1cc(NC(=O)c2ccc(Cn3cc(Cl)cn3)o2)cc(C(=O)OC)c1	none
Cc1nc2ccccc2c2oc(C(=O)Nc3ccc(C(C)C)cc3)cc12	HTR5A ag ctr 13.8
CCS(=O)(=O)c1ccc(O)c(NC(=O)CC2(CC(=O)O)CCCC2)c1	none
Cc1cc(C)cc(Oc2coc3cc(OC(=O)c4cccnc4)ccc3c2=O)c1	MOR-DOR ag 22.2 | OPRM1-D1 ag cf inactive | HTR5A ag counter inactive
O=C(NCc1ccco1)C(C(=O)c1ccccc1)n1ccccc1=O (stereo not drawn)	none
O=C1c2ccccc2NC(c2ccncc2)N1c1ccccn1 (stereo not drawn)	none
CCn1cc(/C=N\NC(=O)c2ccc3c(c2)c(C)c(C)n3Cc2ccccc2)c(C)n1	none
CC(C)N(C(=O)Nc1ccc2nccnc2c1)C(C)C	none
COc1cccc(CNC(=O)C2CCN(S(=O)(=O)c3ccccc3)CC2)c1	none
CN(C)C(CNC(=O)NC1CCCCC1)c1cccnc1 (stereo not drawn)	MOR-DOR ag 158 | OPRM1-D1 ag cf 148 | HTR5A ag counter inactive
CC(C)N1C(=O)C(O)(C2COC(C)(C)CC2=O)c2ccccc21 (stereo not drawn)	none
Cc1ccc2nsnc2c1NC(=S)NC(=O)c1ccco1	none
Cc1ccc2oc(C(=O)N(Cc3ccccc3)C3CCS(=O)(=O)C3)c(C)c2c1 (stereo not drawn)	MOR-DOR ag 20 | OPRM1-D1 ag cf inactive | HTR5A ag counter inactive
CCOC(=O)C1=C(C)N(CCCCCC(=O)O)C(=O)NC1c1ccccc1OS(=O)(=O)c1ccc(C)cc1 (stereo not drawn)	MOR-DOR ag 57 | OPRM1-D1 ag cf inactive | HTR5A ag counter inactive
COc1ccc(C2=NN(S(=O)(=O)c3ccccc3)C(c3ccccc3)C2)cc1 (stereo not drawn)	none
CCNC(=O)COC(=O)c1cc(-c2ccccc2)nn1-c1ccccc1	none
CC1CCN(CC(=O)N2c3ccccc3CC2C)CC1 (stereo not drawn)	none
CC(c1ccccc1)N1CCC(CNC(=S)Nc2cccc(Cl)c2)C1 (stereo not drawn)	MOR-DOR ag 19 | OPRM1-D1 ag cf inactive | HTR5A ag counter 28
COc1ccccc1C(CNC(=O)COc1ccccc1C)N1CCCC1 (stereo not drawn)	none
COC(=O)C1CCN(Cc2cn(-c3ccccc3)nc2-c2ccc3c(c2)OCO3)CC1	MOR-DOR ag 51.0 | OPRM1-D1 ag cf inactive | HTR5A ag counter inactive
Cc1ccc(NC(=O)C(C)OC(=O)c2n[nH]c3ccccc23)cc1 (stereo not drawn)	none
CC(=O)Nc1ccc(/C=N/NS(=O)(=O)c2cc(C)ccc2C)cc1	none
CCCn1c(CCC(=O)O)nc2cc(S(N)(=O)=O)ccc21	none
Cc1ccc2nc(Cl)c3nnnn3c2c1	MOR-DOR inv ag 38
CC(C)(C)[C@H]1C=C(C(=O)N2CCOCC2)O[C@@H](OCCCCO)C1	none
Cc1nc(N2CCN(c3ccccn3)CC2)c2c(C)c(C(=O)N3CCN(c4ccc(F)cc4)CC3)sc2n1	MOR-DOR ag 167 | OPRM1-D1 ag cf 239 | HTR5A ag counter inactive
Oc1cccc(NC(=S)Nc2ccc(SC(F)F)cc2)c1	MOR-DOR ag 32 | OPRM1-D1 ag cf inactive | HTR5A ag counter inactive
COc1ccc(C)cc1NC(=O)NNC(=O)C1CCC(C(C)(C)C)CC1 (stereo not drawn)	HTR5A ag ctr 13
Nc1ccc(C(=O)C(=O)c2ccc(N)cc2)cc1	none
COc1cccc(-c2nn(-c3ccccc3)cc2CN(C)C(C)c2ccncn2)c1 (stereo not drawn)	MOR-DOR ag 24.7 | OPRM1-D1 ag cf inactive | HTR5A ag counter inactive
COc1ccc(C(CNC(=O)/C=C/c2c(Cl)nc3ccccn23)N(C)C)cc1 (stereo not drawn)	MOR-DOR ag 62.9 | OPRM1-D1 ag cf 66.0 | HTR5A ag counter inactive
CCN1C(c2ccccc2)=C(c2ccccc2)S/C1=C\C=C1/SC(=S)N(C)C1=O	MOR-DOR ag 137.1 | OPRM1-D1 ag cf inactive | HTR5A ag counter inactive
COC(=O)c1cccc2c1NC(=O)C2=O	none
COc1ccc(/C=C/C(=O)Nc2ccccc2C(=O)NCC(c2ccc(OC)cc2)N(C)C)cc1 (stereo not drawn)	MOR-DOR ag 22.0 | OPRM1-D1 ag cf inactive | HTR5A ag counter inactive
CCc1ccc(OCc2n[nH]c(=S)n2C(C)CCCC(C)C)cc1 (stereo not drawn)	MOR-DOR ag 20 | OPRM1-D1 ag cf inactive | HTR5A ag counter 18
CC1CCC(C(C)C)C(OC(=O)COC(=O)c2cc(O)ccc2N)C1 (stereo not drawn)	MOR-DOR ag 24 | OPRM1-D1 ag cf inactive | HTR5A ag counter inactive
CCC1CCCCN1CCN1C(=O)C2C(C(=O)Nc3ccc(OC)cc3)C3C=CC2(O3)C1C(=O)NC1CCCCC1 (stereo not drawn)	MOR-DOR ag 34 | OPRM1-D1 ag cf inactive | HTR5A ag counter inactive
Cn1c(N2CCN(S(=O)(=O)c3ccc(F)cc3)CC2)nc2ccccc21	none
CCOc1ccc2nc(NCCNC(=O)Nc3ccccc3)c(C#N)cc2c1	MOR-DOR ag 50 | OPRM1-D1 ag cf 29 | HTR5A ag counter inactive
O=S(=O)(Nc1cc(Cl)ccc1-n1cncn1)c1ccccc1Cl	MOR-DOR ag 73 | OPRM1-D1 ag cf inactive | HTR5A ag counter inactive
O=C(O)c1cccc(N2C(=O)C3CC=C(Cl)CC3C2=O)c1 (stereo not drawn)	HTR5A ag ctr 11.0
CN(C)C(CNC(=S)Nc1cccc(Cl)c1)c1ccccc1 (stereo not drawn)	MOR-DOR ag 357 | OPRM1-D1 ag cf 421 | HTR5A ag counter inactive
COc1cc(C(=O)O)cc(Br)c1OC1CCCC1	HTR5A ag ctr 11.1
